The list is not random: actives were taken first. Their share in the collection is about 1.6%.
p97 ATPase inh: human p97 ATPase inhibition | inhibition, % at 8 µM | hit rate 0.42% among 220,000 | AID 1481 | P55072 | recombinant p97 ATPase, Kinase-Glo ATP luminescence, 3 h; in the data active means inhibition above about 15%;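 further: 0% = DMSO vehicle and 100% = wells lacking enzyme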
S1P4 ag: activates the human S1P4 receptor; activation, % at 4.98 µM; S1P4-expressing cell line, agonist reporter assay; O95977; hit rate 0.35% among 220,000; in the data active means activation above about 11%;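 further: 0% = DMSO vehicle and 100% = reference agonist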
Arbovirus anti: antivirals against arbovirus infection. arbovirus infection cell-based antiviral screen. inhibition, % at 10 µM. hit rate 0.37% among 200,000; in the data active means inhibition above about 30%
S1P4 antag: blocks the human S1P4 receptor; O95977; S1P4-expressing cells, antagonist mode, reporter read-out; inhibition, % at 4.98 µM; hit rate 0.26% among 220,000; AID 1510; in the data active means inhibition above about 29%;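 further: 0% = wells stimulated with agonist and 100% = vehicle wells without agonist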
S1P3 antag: S1P3 (human) receptor antagonism; inhibition, % at 4.98 µM; CHO S1P3 NFAT-BLA reporter, FRET fluorescence, antagonist mode; hit rate 0.27% among 170,000;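 active means inhibition above the plate cutoff, the mean inhibition of test wells on that plate plus 3 SD, cut at about 28% in these data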;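 further: cells challenged with S1P at its EC80 of 0.8 µM; blue over green emission ratio from cleaved BLA substrate after 4 h stimulation; 0% = S1P-stimulated wells and 100% = unstimulated DMSO-only wells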
Redox H2O2 prof: compounds producing H2O2 with reducing agent – biochemical, NIH compound library profiling, artefact control for MLSCN library redox annotation, primary screen; DTT-dependent redox cycling H2O2, phenol red/HRP absorbance; 100% = 100 µM peroxide control, 0% = buffer; activation, % at 10 µM; hit rate 0.03% among 200,000; AID 878;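 active means activation of at least 50% relative to the plate's high and low controls in the primary single-dose screen; inactive means activation below 50%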;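 further: compound incubated with DTT at 0.8 mM final as the reducing agent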
Redox H2O2 DR: confirmation of DTT-dependent redox cycling H2O2 generators; phenol red-HRP absorbance; EC50, µM; AID 1234; shares compounds with Redox H2O2 prof; hit rate 40% among 60;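 active means EC50 under a set limit for hydrogen peroxide production with the reducing agent DTT present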
p97 confirm: human p97 ATPase inhibition, confirmation | shares compounds with p97 ATPase inh | recombinant p97 ATPase, Kinase-Glo ATP luminescence | inhibition, % at 8 µM | hit rate 44% among 760 | AID 1517;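 active means percent inhibition of p97 ATPase above a set limit, the primary screen's mean plus 3 SD, cut at about 15% in these data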;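 further: 0% = DMSO wells and 100% = wells lacking p97 protein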
Active calls of the source: *; nt = no result given.

SMILES	p97 ATPase inh	S1P4 ag	Arbovirus anti	S1P4 antag	S1P3 antag	Redox H2O2 prof	Redox H2O2 DR	p97 confirm
COC(=O)c1sc(-c2ccc(C(C)(C)C)cc2)cc1NC(=O)CSCC(=O)O	-10	1	nt	-14	1	nt	nt	nt
CNC1=C(N(C(C)=O)c2ccc(Br)cc2)C(=O)c2ccccc2C1=O	1	2	-32	3	-4	108*	>50	nt
O=S(=O)(Nc1c(S(=O)(=O)c2ccccc2)c2nc3ccccc3nc2n1C1CCCCC1)c1ccccc1	20*	0	-7	5	-15	95*	12*	-1
CCC(C)n1c(NC(=O)c2ccccc2)c(C#N)c2nc3ccccc3nc21 (stereo unspecified)	27*	1	nt	7	nt	63*	>50	4
O=C(COC(=O)c1ccc([N+](=O)[O-])s1)NCc1ccccc1	0	1	-3	-19	-9	113*	39*	nt
CC(=O)N(/N=C1\Sc2ccccc2C1=O)c1cccc(C)c1	15*	0	-5	-1	nt	296*	26*	24*
CC(C)CN(C(=O)COC(=O)c1ccc([N+](=O)[O-])o1)C1CCS(=O)(=O)C1 (stereo unspecified)	-3	-2	-7	0	-16	122*	>50	nt
C=CCn1c(NS(=O)(=O)c2ccccc2)c(S(=O)(=O)c2ccc(C)cc2)c2nc3ccccc3nc21	31*	2	26	-13	4	99*	>50	29*
O=S(=O)(Nc1cc2nc3ccccc3nc2n1Cc1ccccc1)c1ccc(Cl)cc1	31*	0	-31	-2	9	85*	>50	43*
O=C(C1CCC1)N1CCC(O)(c2cccc(F)c2)CC1	2	2	9	1	2	0	nt	nt
O=C1c2ccc([N+](=O)[O-])cc2NC(c2ccco2)N1/N=C/c1ccco1 (stereo unspecified)	16*	1	nt	5	-3	nt	nt	8
CCOc1ccc2c(=O)c(Oc3ccccc3)c(C)oc2c1	1	0	0	-3	nt	57*	>50	nt
CC(=O)Nc1cc(OC(C)=O)c2nonc2c1OC(C)=O	30*	-3	nt	109*	54*	113*	7.8*	32*
COc1cc2[nH]c3c(Cl)ncnc3c2cc1OC	7	0	0	-22	18	-1	nt	nt
COc1ccc(CN2C(=O)c3cccnc3C2O)cc1 (stereo unspecified)	1	-1	-1	5	nt	68*	>50	nt
CCOC(=O)c1c(NC(=O)COC)sc(C)c1C	-6	-1	-11	-2	nt	2	nt	nt
CC1CC(C)CN(C(=O)CSc2nc(N)cc(=O)[nH]2)C1 (stereo unspecified)	2	0	-1	-28	-14	-1	nt	nt
COc1cccc(Nc2nc(-c3sc(NC(=O)c4ccccc4)nc3C)cs2)c1	-5	-2	-30	-1	nt	-6	nt	nt
Cc1ccc(C(=O)c2c(C)oc3c2C(=O)C(=O)c2ccccc2-3)cc1	22*	0	-41	8	nt	458*	>50	20*
Cc1cc(NS(=O)(=O)c2ccccc2)c(C)c(Cl)c1O	nt	nt	-14	nt	15	nt	nt	nt
O=C(Cc1c[nH]c2ccccc12)NNC(=O)c1ccccc1	1	0	9	-21	-14	0	nt	nt
c1ccc(-c2nn3c(-c4ccncc4)nnc3s2)nc1	nt	nt	nt	nt	-7	nt	nt	nt
Cc1ccc(C)c(C(=O)CSc2nnc(C)s2)c1	1	-1	6	-1	-4	0	nt	nt
Cc1oc2c(c1C(=O)c1ccc(Cl)cc1)C(=O)C(=O)c1ccccc1-2	3	2	-44	0	nt	344*	6.4*	nt
Cn1c(=NC(=O)CCl)sc2ccccc21	20*	0	-34	8	nt	-4	nt	22*
COc1ccc(CCNC(=O)CCc2ccc(S(=O)(=O)NC(C)C)cc2)cc1	-8	-1	2	-8	5	-1	nt	nt

Compound activity from PubChem BioAssay.
